Six molecules from PubChem BioAssay can be followed below.

Inconclusive results are not listed. Active and inactive are the calls of the source.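 How the source made its calls, unless noted: active means GFP response above 150% of the DMSO level; inconclusive means fewer than 70 events counted for a yeast strain; inactive means the rest.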

Assay [1] is described as follows: hit retest on RPL19A-GFP reporter strain – cell-based, S. cerevisiae, flow cytometry, cherry picks, mother/daughter gates, confirmation (AID 2270;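 active means GFP response below 50% of the DMSO control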). Particulars: 3 h, at 10 µM, stronger effect = lower value, 100 = same GFP as DMSO wells. Background: In flow cytometry, cells or beads pass a laser one at a time.
Assay [2] is described as follows: yeast TOR pathway reporter LAP4-GFP change – cell-based, cherry picks, flow cytometry, mother/daughter gates, confirmation (AID 2271;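 active means GFP response above 150% of the DMSO control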;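 further: ratio of sample to DMSO plate mean so 100% equals DMSO level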). As to conditions: S. cerevisiae LAP4-GFP strain, 3 h, at 10 µM, stronger effect = higher value.
A short description of assay [3]: TOR pathway reporter MEP2-GFP, retest of hits – S. cerevisiae, flow cytometry GFP, cherry picks, confirmation (AID 2272;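 active means GFP response above 150% of the DMSO control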;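 further: ratio of well signal to plate DMSO mean so 100% equals DMSO level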). Particulars: S. cerevisiae MEP2-GFP strain, 3 h, at 10 µM, stronger effect = higher value.
A short description of assay [4]: yeast AGP1-GFP fluorescence change, single-dose – cell-based, flow cytometry, S. cerevisiae, cherry picks, confirmation (AID 2273).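 Further: median GFP channel fluorescence over the whole cell population gate.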 Particulars: S. cerevisiae AGP1-GFP strain, 3 h, at 10 µM.
Assay [5] can be described thus: TOR pathway CIT2 reporter hit retest – S. cerevisiae, GFP fusion, cherry picks, mother/daughter gates, confirmation (AID 2274). As to conditions: S. cerevisiae CIT2-GFP strain, flow cytometry, 3 h, at 10 µM, stronger effect = higher value.
A short description of assay [6]: rapamycin-like changes in RPL19A-GFP expression – cell-based, S. cerevisiae, multiplex flow cytometry, primary screen (AID 1862; in the data active means percent of DMSO control GFP below about 86%;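 further: lower values mimic rapamycin by blocking the RPL19A rise seen in DMSO cells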). Particulars: S. cerevisiae RPL19A-GFP strain, flow cytometry fluorescence, 3 h; at 10 µM; stronger effect = lower value.
Assay [7] in a line: TOR pathway GLN3 branch reporter MEP2-GFP changes – S. cerevisiae, multiplex flow cytometry, primary screen (AID 1867;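 active means GFP response, as percent of the DMSO control, above the screen-wide mean plus 3 SD, about 139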;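 further: median GFP channel fluorescence of barcode-gated MEP2-GFP cells measured by flow cytometry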). As to conditions: S. cerevisiae MEP2-GFP strain, 3 h, at 10 µM, stronger effect = higher value.
Assay [8] in a line: TOR pathway RTG branch CIT2 reporter changes – S. cerevisiae, GFP fusion, multiplex flow cytometry, primary screen (AID 1870;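 active means percent response above a set limit, the screen-wide mean plus 3 SD, cut at about 130% in these data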;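 further: barcoded CIT2-GFP strain pooled with four other GFP strains with rapamycin as positive control; median GFP fluorescence per well over plate mean of DMSO wells so 100% = DMSO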). Particulars: S. cerevisiae CIT2-GFP expression, 3 h, at 10 µM, stronger effect = higher value.
A short description of assay [9]: TOR pathway LAP4-GFP level changes – S. cerevisiae, multiplex flow cytometry, primary screen (AID 1873;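 active means GFP signal, as percent of the solvent control, above the screen mean plus 3 SD, about 149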). As to conditions: S. cerevisiae LAP4-GFP expression, 3 h, at 10 µM, stronger effect = higher value.
Assay [10] in a line: yeast AGP1-GFP level changes, GLN3 branch – cell-based, multiplex flow cytometry, S. cerevisiae, primary screen (AID 1887;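 active means GFP signal above the screen-wide mean plus 3 SD, that is over about 124.5% of the solvent control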;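 further: AGP1-GFP fusion strain of S. cerevisiae within a five-strain barcoded multiplex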). Particulars: 3 h, at 10 µM, stronger effect = higher value.
The nature of assay [11]: reduced mouse 2C T cell binding to pMHC/ICAM-1 vesicles – MLPCN validation set, flow cytometry, LFA-1/ICAM-1 modulator project, pilot screen (AID 2523;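 active means response below a set limit, under 55% cells CD8-positive and vesicle-bound, and CD8 cells' 90th-percentile brightness under 279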;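 on vesicle binding response: mean PE anti-B7-1 fluorescence of CD8+ cells relative to row control; 100% = QL9-loaded vesicles with DMSO vehicle in the same plate row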). As to conditions: 2C mouse CD8+ T cells, at 7 µM, stronger effect = lower value; double positive events: measured here: CD8+/vesicle+ event percentage.
Assay [12] addresses Integrin beta-1 (Homo sapiens) + Integrin alpha-4 (Homo sapiens) (UniProt P13612+P05556). Kind of assay: alpha4beta1 integrin LIBS antibody binding reduction – U937 cells, HUTS-21 mAb, flow cytometry, validation set, VLA-4 allosteric modulator project, pilot screen (AID 2674;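 active means inhibition above 50%, about 3 SD of the validation set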;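 further: antibody binding induced by the VLA-4 ligand LDV present at three times its Kd; 0% = LDV ligand with antibody and no compound and 100% = antibody without LDV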). As to conditions: HUTS-21 LIBS mAb binding, at 6.7 µM, stronger effect = higher value.
The nature of assay [13]: calorie-restriction mimetic ROS inhibitors, yeast – validation compound set, pilot screen (AID 2706;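 active means superoxide response below 65% of plate, a cut near 3 SD across the whole screen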;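 further: yeast exposed to compound for one week at 30 degrees C before staining; 100% = mean of all compound wells on the same plate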). Particulars: S. cerevisiae aging, superoxide DHE fluorescence; at 10 µM; stronger effect = lower value.
The target in assay [14] is Beta-adrenergic receptor kinase 1 (Homo sapiens) (UniProt P25098). Kind of assay: GRK2 binders displacing RNA aptamer, biochemical, validation, human GRK2, bead flow cytometry (AID 488806;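 active means aptamer binding inhibition above 30%, about 3 SD of noise from non-fluorescent compounds; inactive means inhibition at or below 30%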). As to conditions: bead-bound GRK2, FAM-aptamer displacement, at 10 µM, stronger effect = higher value.
Assay [15] deals with Beta-2 adrenergic receptor (Homo sapiens) (UniProt P07550). Briefly: agonist-induced loss of surface beta2AR – cell-based, FAP fluorogen, flow cytometry, validation set, pilot screen (AID 504459;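 active means percent response above 42, roughly 3 SD of non-fluorescent test compounds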;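 further: agonist-driven loss of surface beta2AR via internalization measured by FAP dye flow cytometry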). Particulars: Am2.2-beta2AR cells, at 10 µM, stronger effect = higher value.
The target in assay [16] is AP-2 complex subunit beta (Homo sapiens) (UniProt P63010). Kind of assay: beta-arrestin/AP2 interaction blockers – biochemical, validation set, GST-AP2 beads, flow cytometry, pilot screen (AID 504541;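 active means inhibition above 54%, about 3 SD of non-fluorescent compounds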;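 further: AP2 carries R879A mutation and is captured from E. coli lysate; bead-bound FITC arrestin peptide fluorescence measuring arrestin peptide binding to AP2; 0% = DMSO wells and 100% = excess unlabeled arrestin peptide control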). As to conditions: FITC arrestin peptide, at 10 µM, stronger effect = higher value.
Assay [17] can be described thus: cytosolic pH regulators acting via V-ATPase – S. cerevisiae, pHLuorin, HTS validation (AID 504600; in the data active means response above about 15%;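 further: plate controls were DMSO for no effect and reference compound for full effect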). As to conditions: V-ATPase proton transport, at 10 µM, stronger effect = higher value.
Assay [18] has as its system anti-desmoglein-3 scFv antibody binding to human DSG3. Kind of assay: blockers of pathogenic pemphigus antibody–desmoglein-3 binding – biochemical, validation compound set, bead-based, flow cytometry, pilot screen (AID 588368;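 active means binding below the plate cutoff, the plate median minus 3 SD, with a reading above zero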;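 further: signal is the median channel fluorescence of bead-bound GFP antibody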). As to conditions: Protein G beads, DSG3-Fc, scFv-GFP binding, at 10 µM, stronger effect = lower value.
The test system of assay [19] is Botulinum neurotoxin type F light chain protease (Clostridium botulinum). Briefly: Clostridium botulinum type F light chain protease inhibitors, microsphere substrate cleavage, validation (AID 588459; call rule not given here). Particulars: multiplex microsphere protease substrate cleavage assay, flow cytometry; at 10 µM; stronger effect = higher value.
Assay [20] has as its target Botulinum neurotoxin type A (Clostridium botulinum) (UniProt P0DPI0). Kind of assay: BoNT/A light chain protease inhibitors, biochemical, multiplex microsphere flow cytometry, validation set (AID 588460; call rule not given here). Particulars: at 10 µM, stronger effect = higher value.
In assay [21] the target is Lethal factor (Bacillus anthracis) (UniProt P15917). Kind of assay: Bacillus anthracis lethal factor inhibition, microsphere flow cytometry protease assay, validation at 10 µM (AID 588461; call rule not given here). As to conditions: multiplex microsphere protease cleavage assay, stronger effect = higher value.
Assay [22] in a line: Nile Red efflux blockade in pump-expressing yeast – validation compound set, multiplex, phenotypic, pilot screen (AID 588506;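 active means efflux inhibition above 0.42, the validation set average plus 4 SD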;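 further: Nile Red retained in cells so higher fluorescence means more efflux inhibition; 0 = negative control wells and 1 = enniatin B 25 µM full block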). As to conditions: S. cerevisiae pump-expressing triplex, Nile Red efflux flow cytometry; at 10 µM; stronger effect = higher value.
For assay [23], the target named is ATP-binding cassette sub-family B member 6 (Homo sapiens) (UniProt Q9NP58). Briefly: blockers of ABCB6-driven porphyrin uptake – K562-ABCB6 cells, flow cytometry, validation set, pilot screen (AID 588550;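 active means inhibition above the screen-wide mean plus 3 SD, about 51%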;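 further: 0% = DMSO wells and 100% = benzethonium chloride 70 µM positive control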). Particulars: K562-ABCB6 porphyrin accumulation, 1 h, at 10 µM, stronger effect = higher value.
A short description of assay [24]: AML differentiation inducers, ER-HoxA9 marrow cells – cell-based, GFP/MAC1 double positive, flow cytometry, validation set, primary screen (AID 588685;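 active means differentiation response of at least 50%, scaled between solvent and reference control, from cells with both markers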;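 further: compound exposure lasts four days before antibody staining and flow analysis; 0% = DMSO wells and 100% = 5 µM fulvestrant positive control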). As to conditions: stronger effect = higher value.
Setting [25] is: measured here: daughter cell gate.
[26] abbreviates: measured here: mother cell gate.
Setting [27] is: measured here: daughter cell gate response.
The mark [28] stands for this setting: measured here: mother cell gate response.

ATP-binding cassette sub-family B member 6 (Homo sapiens), sequence (Q9NP58 whole entry, looked up): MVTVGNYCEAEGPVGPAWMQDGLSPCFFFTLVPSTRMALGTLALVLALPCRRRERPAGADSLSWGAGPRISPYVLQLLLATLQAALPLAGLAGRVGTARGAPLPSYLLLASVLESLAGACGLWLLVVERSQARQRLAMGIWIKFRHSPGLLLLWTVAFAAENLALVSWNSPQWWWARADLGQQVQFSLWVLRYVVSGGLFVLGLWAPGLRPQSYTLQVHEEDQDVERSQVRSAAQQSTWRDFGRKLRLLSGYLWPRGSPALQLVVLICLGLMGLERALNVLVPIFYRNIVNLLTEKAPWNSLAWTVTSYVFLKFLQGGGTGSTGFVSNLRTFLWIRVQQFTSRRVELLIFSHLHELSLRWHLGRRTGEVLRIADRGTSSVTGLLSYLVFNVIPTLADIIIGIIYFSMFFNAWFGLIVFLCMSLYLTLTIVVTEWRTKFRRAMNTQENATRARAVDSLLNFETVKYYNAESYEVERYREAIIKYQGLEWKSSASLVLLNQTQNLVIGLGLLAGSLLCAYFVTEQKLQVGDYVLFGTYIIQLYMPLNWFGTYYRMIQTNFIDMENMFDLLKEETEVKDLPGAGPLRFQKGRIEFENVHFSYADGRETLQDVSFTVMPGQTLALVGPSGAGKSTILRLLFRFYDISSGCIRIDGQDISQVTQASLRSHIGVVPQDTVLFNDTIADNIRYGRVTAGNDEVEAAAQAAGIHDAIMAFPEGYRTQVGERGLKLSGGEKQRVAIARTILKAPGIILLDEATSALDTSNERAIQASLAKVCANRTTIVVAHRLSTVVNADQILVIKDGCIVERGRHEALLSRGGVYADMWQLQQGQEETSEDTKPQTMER
Botulinum neurotoxin type A (Clostridium botulinum), sequence (P0DPI0 whole entry, looked up): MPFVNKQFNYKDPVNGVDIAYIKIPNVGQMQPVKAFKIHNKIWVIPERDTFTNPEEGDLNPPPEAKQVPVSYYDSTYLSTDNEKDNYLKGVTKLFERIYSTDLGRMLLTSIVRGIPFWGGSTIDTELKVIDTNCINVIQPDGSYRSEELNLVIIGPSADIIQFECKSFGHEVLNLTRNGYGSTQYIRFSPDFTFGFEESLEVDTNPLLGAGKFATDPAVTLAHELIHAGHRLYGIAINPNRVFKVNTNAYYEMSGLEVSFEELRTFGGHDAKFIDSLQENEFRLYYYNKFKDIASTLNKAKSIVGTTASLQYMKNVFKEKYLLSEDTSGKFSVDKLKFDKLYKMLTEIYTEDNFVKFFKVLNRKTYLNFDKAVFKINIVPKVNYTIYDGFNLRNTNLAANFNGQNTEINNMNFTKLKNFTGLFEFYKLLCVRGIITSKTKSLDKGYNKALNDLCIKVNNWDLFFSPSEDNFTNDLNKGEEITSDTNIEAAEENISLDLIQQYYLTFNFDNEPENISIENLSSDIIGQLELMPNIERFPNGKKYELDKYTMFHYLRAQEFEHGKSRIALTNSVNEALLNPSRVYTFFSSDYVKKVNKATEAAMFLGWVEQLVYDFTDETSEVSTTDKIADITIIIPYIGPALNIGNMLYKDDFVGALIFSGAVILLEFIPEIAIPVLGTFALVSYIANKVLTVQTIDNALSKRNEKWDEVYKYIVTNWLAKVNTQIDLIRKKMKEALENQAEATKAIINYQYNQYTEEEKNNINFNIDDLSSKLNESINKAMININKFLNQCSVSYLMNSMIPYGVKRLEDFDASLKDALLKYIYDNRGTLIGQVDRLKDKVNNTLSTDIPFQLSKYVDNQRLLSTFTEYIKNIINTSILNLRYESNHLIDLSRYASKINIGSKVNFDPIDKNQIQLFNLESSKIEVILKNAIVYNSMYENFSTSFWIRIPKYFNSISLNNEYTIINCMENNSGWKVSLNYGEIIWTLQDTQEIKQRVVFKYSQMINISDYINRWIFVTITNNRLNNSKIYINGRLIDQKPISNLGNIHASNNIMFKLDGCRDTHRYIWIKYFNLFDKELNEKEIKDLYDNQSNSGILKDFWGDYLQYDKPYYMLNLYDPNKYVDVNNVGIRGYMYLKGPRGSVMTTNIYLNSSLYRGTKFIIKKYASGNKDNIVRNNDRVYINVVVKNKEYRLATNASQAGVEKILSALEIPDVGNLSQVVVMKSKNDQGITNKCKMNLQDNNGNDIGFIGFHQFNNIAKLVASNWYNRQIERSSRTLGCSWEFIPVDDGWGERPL
Lethal factor (Bacillus anthracis), sequence (P15917 whole entry, looked up): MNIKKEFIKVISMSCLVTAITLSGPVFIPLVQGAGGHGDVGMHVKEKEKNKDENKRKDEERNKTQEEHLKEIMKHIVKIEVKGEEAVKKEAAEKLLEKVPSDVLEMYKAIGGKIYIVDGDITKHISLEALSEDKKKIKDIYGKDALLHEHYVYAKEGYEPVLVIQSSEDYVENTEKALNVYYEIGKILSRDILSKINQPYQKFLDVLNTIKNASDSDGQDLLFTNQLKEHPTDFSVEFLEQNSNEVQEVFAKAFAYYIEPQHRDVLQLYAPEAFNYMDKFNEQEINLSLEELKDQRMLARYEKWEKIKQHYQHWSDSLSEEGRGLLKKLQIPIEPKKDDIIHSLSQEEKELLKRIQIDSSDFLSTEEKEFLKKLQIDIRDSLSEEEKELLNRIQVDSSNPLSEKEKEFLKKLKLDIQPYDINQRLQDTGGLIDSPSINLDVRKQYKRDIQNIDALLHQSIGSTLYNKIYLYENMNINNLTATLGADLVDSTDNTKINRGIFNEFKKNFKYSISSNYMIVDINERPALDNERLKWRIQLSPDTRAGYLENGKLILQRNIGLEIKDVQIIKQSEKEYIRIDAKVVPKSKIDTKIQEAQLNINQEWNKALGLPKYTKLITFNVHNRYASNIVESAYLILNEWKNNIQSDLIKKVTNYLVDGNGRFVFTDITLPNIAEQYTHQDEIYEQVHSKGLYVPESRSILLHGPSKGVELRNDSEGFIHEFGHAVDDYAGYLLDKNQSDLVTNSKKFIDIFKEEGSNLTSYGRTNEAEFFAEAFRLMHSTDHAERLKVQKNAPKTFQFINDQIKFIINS
Beta-adrenergic receptor kinase 1 (Homo sapiens), sequence (P25098 whole entry, looked up): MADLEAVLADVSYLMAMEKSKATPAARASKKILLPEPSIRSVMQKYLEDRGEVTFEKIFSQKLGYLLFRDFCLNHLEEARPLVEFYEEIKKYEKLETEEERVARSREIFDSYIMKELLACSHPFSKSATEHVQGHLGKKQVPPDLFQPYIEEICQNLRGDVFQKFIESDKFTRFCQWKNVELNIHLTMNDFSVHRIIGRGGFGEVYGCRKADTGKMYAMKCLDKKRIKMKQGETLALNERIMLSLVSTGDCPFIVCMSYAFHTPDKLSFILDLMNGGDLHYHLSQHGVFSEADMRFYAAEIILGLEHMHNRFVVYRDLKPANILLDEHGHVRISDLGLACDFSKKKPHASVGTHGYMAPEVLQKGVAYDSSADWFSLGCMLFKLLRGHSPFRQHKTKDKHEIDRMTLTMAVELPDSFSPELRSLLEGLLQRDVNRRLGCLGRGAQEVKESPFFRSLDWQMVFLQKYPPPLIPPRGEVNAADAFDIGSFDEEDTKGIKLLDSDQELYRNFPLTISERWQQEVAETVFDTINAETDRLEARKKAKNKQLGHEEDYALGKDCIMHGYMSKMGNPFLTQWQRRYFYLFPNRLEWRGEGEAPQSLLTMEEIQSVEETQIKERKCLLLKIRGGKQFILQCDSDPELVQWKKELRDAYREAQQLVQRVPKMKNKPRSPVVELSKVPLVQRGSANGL
Beta-2 adrenergic receptor (Homo sapiens), sequence (P07550 whole entry, looked up): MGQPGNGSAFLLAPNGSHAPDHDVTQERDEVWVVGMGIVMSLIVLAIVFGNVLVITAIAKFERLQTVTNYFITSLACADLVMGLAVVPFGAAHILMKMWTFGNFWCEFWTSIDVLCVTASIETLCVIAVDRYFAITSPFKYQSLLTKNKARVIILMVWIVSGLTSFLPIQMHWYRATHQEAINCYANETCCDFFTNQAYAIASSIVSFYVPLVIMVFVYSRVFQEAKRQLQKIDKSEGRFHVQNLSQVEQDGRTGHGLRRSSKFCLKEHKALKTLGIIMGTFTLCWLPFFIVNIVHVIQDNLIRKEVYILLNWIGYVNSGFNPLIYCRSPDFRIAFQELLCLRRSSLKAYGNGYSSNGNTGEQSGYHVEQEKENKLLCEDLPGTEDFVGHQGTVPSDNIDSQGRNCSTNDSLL
AP-2 complex subunit beta (Homo sapiens), sequence (P63010 whole entry, looked up, one chain of several): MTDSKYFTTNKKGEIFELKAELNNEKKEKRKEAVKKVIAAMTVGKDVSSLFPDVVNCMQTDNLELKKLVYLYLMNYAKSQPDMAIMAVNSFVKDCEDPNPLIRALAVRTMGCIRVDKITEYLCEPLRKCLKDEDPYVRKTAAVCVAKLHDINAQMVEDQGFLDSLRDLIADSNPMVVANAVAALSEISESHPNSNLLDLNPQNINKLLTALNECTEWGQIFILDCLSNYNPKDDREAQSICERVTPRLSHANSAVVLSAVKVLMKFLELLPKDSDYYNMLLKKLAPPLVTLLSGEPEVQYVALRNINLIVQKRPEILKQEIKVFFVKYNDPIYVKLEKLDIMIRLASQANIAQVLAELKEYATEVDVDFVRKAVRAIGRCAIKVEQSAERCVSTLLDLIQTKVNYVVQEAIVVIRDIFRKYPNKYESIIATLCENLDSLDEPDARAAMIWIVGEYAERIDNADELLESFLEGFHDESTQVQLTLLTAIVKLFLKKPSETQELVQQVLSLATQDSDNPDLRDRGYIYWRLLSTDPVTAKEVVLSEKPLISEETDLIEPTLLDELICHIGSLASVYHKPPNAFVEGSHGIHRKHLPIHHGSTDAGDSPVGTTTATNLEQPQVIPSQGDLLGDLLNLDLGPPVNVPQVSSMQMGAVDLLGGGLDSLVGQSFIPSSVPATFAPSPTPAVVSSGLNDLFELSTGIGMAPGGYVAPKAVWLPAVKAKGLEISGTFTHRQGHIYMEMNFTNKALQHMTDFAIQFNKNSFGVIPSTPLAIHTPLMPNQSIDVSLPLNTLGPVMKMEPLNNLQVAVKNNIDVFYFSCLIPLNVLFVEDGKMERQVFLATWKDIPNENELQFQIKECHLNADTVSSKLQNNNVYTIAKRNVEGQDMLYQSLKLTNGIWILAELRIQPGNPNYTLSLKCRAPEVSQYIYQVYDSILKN

Turning to `O=C(O)c1[nH]c(=O)[nH]c(=O)c1F`, the GFP response vs DMSO was 96.9% (inactive) in assay [1], 97.6% in [1] (setting [25]), 95.6% in assay [1] (setting [26]) and 101% (inactive) in assay [3]. Moreover, the GFP response relative to DMSO was 100% (inactive) in assay [2], 97.5% in assay [2] (setting [27]) and 100% in assay [2] (setting [28]). The GFP response, % of DMSO in [4] was 102% (inactive); in assay [5], 100% (inactive); in [5] (setting [25]), 99.3%; in assay [5] (setting [26]), 100%.

For the molecule `Nc1ccc2ccc3cccc[n+]3c2c1`, the GFP response vs DMSO in [1] is 111% (inactive); in assay [1] (setting [25]), 110%; in assay [1] (setting [26]) it was 110%; in assay [3], 257% (active). In addition, the GFP response relative to DMSO was 181% (active) in [2], 185% in assay [2] (setting [27]) and 178% in assay [2] (setting [28]). In addition, the GFP response, % of DMSO in assay [4] was 110% (inactive); in assay [5], 199% (active); in [5] (setting [25]) it was 204%; in [5] (setting [26]) it was 196%.

Turning to `CN1C(=O)NC(=O)/C(=C\C=C\c2ccccc2[N+](=O)[O-])C1=O`, the GFP response vs DMSO in assay [1] is 102% (inactive); in [1] (setting [25]), 90.4%; in assay [1] (setting [26]), 93.5%; in assay [3], 105% (inactive). Moreover, the GFP response relative to DMSO is 107% (inactive) in assay [2], 103% in [2] (setting [27]) and 112% in assay [2] (setting [28]). Further, the GFP response, % of DMSO was 108% (inactive) in assay [4], 84.7% (inactive) in assay [5], 96.8% in [5] (setting [25]) and 70.8% in assay [5] (setting [26]).

`Cc1cc(C=C2C(=O)N(C)C(=S)N(C)C2=O)c(C)n1-c1ccncc1`: the GFP response vs DMSO in assay [1] was 92.8% (inactive); in [1] (setting [25]) it was 91.1%; in [1] (setting [26]) it was 88.6%; in assay [3], 113% (inactive). The GFP response relative to DMSO in assay [2] was 114% (inactive); in [2] (setting [27]) it was 108%; in [2] (setting [28]), 117%. In addition, the GFP response, % of DMSO in [4] is 100% (inactive); in [5], 69.1% (inactive); in [5] (setting [25]), 70.3%; in assay [5] (setting [26]), 64.4%.

A word on the inhibition: it is the drop in the measured response relative to a control, in per cent. With `CCNC(=O)[C@H]1O[C@@H](n2cnc3c(N)ncnc32)[C@H](O)[C@@H]1O`, the percent of DMSO control GFP in assay [6] is 97% (inactive). The GFP response vs DMSO is 115% (inactive) in [7] and 88.6% (inactive) in assay [9]. For the same molecule, in assay [8], the percent response of DMSO control was 104% (inactive). Also, in assay [10], the GFP response, % of DMSO was 91.5% (inactive). Besides, the double positive events in assay [11] is 48.3%. Besides, the inhibition in assay [12] was 15.2% (inactive); in assay [16], 3.14% (inactive); in assay [19], -4.2% (inactive); in [20] it was 0% (inactive); in assay [21], 2.8% (inactive); in [23] it was 11% (inactive). In assay [13], the superoxide response (% of plate) was 111% (inactive). In [14], the aptamer binding inhibition is 66% (active). In addition, the response in assay [15] was 0.15% (inactive); in assay [17], 0.72% (inactive). Moreover, the binding (% of control) in [18] was 107% (inactive). In addition, the efflux inhibition (fraction of control) in assay [22] was 0.37 (inactive). Further, the differentiation response in assay [24] was 5.73% (inactive).

`O=C1C=Cc2ccccc2C1=O`: in [6], the percent of DMSO control GFP is 102% (inactive). Besides, the figures for the GFP response vs DMSO in assay [7] and in assay [9] were 116% (inactive) and 89.1% (inactive), respectively. Moreover, in [8], the percent response of DMSO control was 116% (inactive). This molecule displayed a double positive events in assay [11] of 43.3%. Besides, in assay [11], the vesicle binding response was 71.6% (active). Besides, the inhibition in assay [12] was -65.3% (inactive); in assay [16] it was 8% (inactive); in assay [19], -1.2% (inactive); in [20], 1.7% (inactive); in assay [21] it was 1.9% (inactive); in assay [23] it was 7% (inactive). For the same molecule, the superoxide response (% of plate) in assay [13] was 129% (inactive). Also, in assay [14], the aptamer binding inhibition was 2% (inactive). The response in assay [15] was -20.4% (inactive); in [17] it was 1.9% (inactive). In addition, the binding (% of control) in assay [18] is 109% (inactive). The efflux inhibition (fraction of control) in [22] is -0.09 (inactive). Moreover, the differentiation response in assay [24] was 5.73% (inactive).
